The source made the active and inactive calls. Unless noted, the rule behind the calls is not given here.
Experiments:
[1] = system: Wnt5a (protein binding on small-molecule microarray); experiment: Wnt5a binders on small-molecule microarray, primary screen, biophysical, 635/667 nm fluorescence (AID 1142); settings: 635 nm fluorescence, higher = more signal;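 note: fluorescence read at 667 nm with signal to noise per printed feature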
[2] = cell viability in Huh7 cells, primary screen, cytotoxicity control for HCV replication inhibitor project, CellTiter-Glo luminescence, basal, 48 h (AID 1143); settings: Huh7 HCV replicon, higher = more signal, called active from +8 up or from −8 down;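 note: Huh7 hepatoma cells carrying a hepatitis C replication reporter with no stimulus; test concentration not given here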
[3] = P. aeruginosa biofilm formation inhibitors, primary screen, PAO1 strain, BacTiter-Glo luminescence, LB-PBS (AID 1144); settings: 12 h, higher = more signal
[4] = CREB reporter modulators without forskolin, primary screen, cell-based, PC12, CRE-LacZ reporter, unstimulated (AID 1145); settings: no forskolin, luminescence, 4.5 h, higher = more signal, called active from +8 up or from −8 down
[5] = CREB reporter modulators under forskolin, primary screen, cell-based, PC12, CRE-LacZ reporter, forskolin-stimulated (AID 1146); settings: luminescence, 4.5 h, higher = more signal, called active from +8 up or from −8 down;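 note: PC12 cells with 6xCRE LacZ reporter stimulated by forskolin 10 µM; beta-galactosidase reporter signal reflecting CREB driven transcription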
[6] = molecular target: Streptavidin (Streptomyces avidinii) (UniProt P22629); experiment: streptavidin binders on small-molecule microarray, primary screen, artefact control for SMM compound annotation, biophysical, 635/667 nm fluorescence (AID 1147); settings: streptavidin binding, higher = more signal;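 note: signal reflects streptavidin binding to arrayed compounds as a control protein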
Sequence of Streptavidin (Streptomyces avidinii) (P22629 whole entry, looked up): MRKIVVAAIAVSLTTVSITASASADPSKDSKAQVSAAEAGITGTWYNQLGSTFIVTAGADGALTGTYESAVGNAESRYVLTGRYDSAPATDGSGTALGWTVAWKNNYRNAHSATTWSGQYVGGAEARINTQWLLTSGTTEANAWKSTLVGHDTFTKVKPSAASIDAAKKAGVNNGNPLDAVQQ

[7] = small-molecule binders of probe aInhba, primary screen, biochemical, small-molecule microarray, 635/667 nm fluorescence (AID 1148); settings: higher = more signal;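 note: score merges 667nm spot fluorescence with signal-to-noise for antibody binding to printed compounds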
Torsin-1A (Homo sapiens) [8] = molecular target: Torsin-1A (Homo sapiens) (UniProt O14656); experiment: torsin A binders from cell lysate, primary screen, small-molecule microarray, wild-type, 635/667 nm (AID 1149); settings: COS7 hTOR1A-WT lysate, 635 nm fluorescence, higher = more signal
Sequence of Torsin-1A (Homo sapiens) (O14656 whole entry, looked up): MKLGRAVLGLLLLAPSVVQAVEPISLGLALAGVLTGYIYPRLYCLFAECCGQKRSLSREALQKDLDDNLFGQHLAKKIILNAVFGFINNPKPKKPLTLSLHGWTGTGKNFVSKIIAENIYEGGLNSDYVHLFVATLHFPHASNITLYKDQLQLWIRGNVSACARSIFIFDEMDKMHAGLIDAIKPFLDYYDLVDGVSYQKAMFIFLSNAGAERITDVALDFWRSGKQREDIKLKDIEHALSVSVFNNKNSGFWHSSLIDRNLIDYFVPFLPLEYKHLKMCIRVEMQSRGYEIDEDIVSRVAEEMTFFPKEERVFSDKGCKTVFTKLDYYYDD

Torsin-1A (Homo sapiens) [9] = molecular target: Torsin-1A (Homo sapiens) (UniProt O14656); experiment: small-molecule binders of mutant TOR1A in lysate, primary screen, cell lysate, small-molecule microarray, COS7 lysate, 635/667 nm fluorescence (AID 1150); settings: COS7 hTOR1A mutant lysate, 635 nm fluorescence, higher = more signal;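 note: score pools 667 nm emission and signal to noise measuring lysate protein binding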
[10] = system: Sonic hedgehog protein (Shh); experiment: small-molecule binders of Shh protein, primary screen, biochemical, small-molecule microarray, 635/667 nm fluorescence (AID 1151); settings: small-molecule microarray binding, 635 nm fluorescence; higher = more signal;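 note: Shh protein binding to compounds spotted on small-molecule microarray slides; score combines spot fluorescence intensity with signal-to-noise across triplicate slides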
[11] = E. coli DRC41 culture turbidity changes, primary screen, E. coli filamentation inducer project, strain DRC41, OD650, 48 h (AID 1152);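 note: E. coli MC1000 strain DRC41 lacking acrAB efflux pump and sulA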; settings: E. coli DRC41 (acrAB sulA), higher = more signal, called active from +8 up or from −8 down
[12] = small-molecule binders of probe aLefty1, primary screen, biochemical, small-molecule microarray, 635/667 nm fluorescence (AID 1153); settings: higher = more signal;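 note: score merges spot fluorescence with signal-to-noise ratio from the scanned slide images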
[13] = PSAC antagonists in infected red cells, primary screen, cell-based, P. falciparum Indochina, OD700, 1 h (AID 1154); settings: P. falciparum Indochina infected RBC osmotic lysis, higher = more signal, called active from +8 up or from −8 down
[14] = PSAC antagonists in infected red cells, primary screen, cell-based, P. falciparum Indochina, OD700, 2 h (AID 1155);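 note: lysis reports solute entry through the parasite surface anion channel PSAC; channel blockers reduce lysis of infected cells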; settings: P. falciparum Indochina infected erythrocytes, osmotic lysis OD700; higher = more signal, called active from +8 up or from −8 down
[15] = osmotic lysis modulators in infected erythrocytes, primary screen, PSAC antagonist project, cell-based, P. falciparum Indochina, OD700, 3 h (AID 1156); settings: higher = more signal, called active from +8 up or from −8 down
[16] = PSAC antagonists in infected red cells, primary screen, cell-based, P. falciparum Indochina, OD700, 18 h (AID 1157); settings: P. falciparum Indochina infected erythrocytes, osmotic lysis OD700, 18 h; higher = more signal, called active from +8 up or from −8 down
[17] = modulators of S6 phosphorylation in cells, primary screen, cell-based, A549, cytoblot, luminescence, serum-stimulated (AID 1158); settings: A549 phospho-S6 cytoblot, 5 h, higher = more signal;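 note: serum-stimulated A549 lung adenocarcinoma cells; signal is phosphorylated S6 detected by cytoblot immunostaining with HRP secondary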
[18] = molecular target: NADPH oxidase 2 (Homo sapiens) (UniProt P04839); experiment: NOX2-dependent H2O2 signal modulators, primary screen, NOX inhibitor project, cell-based, HEK293-NOX2, PMA-stimulated, Amplex Red fluorescence (AID 1159); settings: 45 min, higher = more signal, called active from +8 up or from −8 down; note: test concentration not given here
Sequence of NADPH oxidase 2 (Homo sapiens) (P04839 whole entry, looked up): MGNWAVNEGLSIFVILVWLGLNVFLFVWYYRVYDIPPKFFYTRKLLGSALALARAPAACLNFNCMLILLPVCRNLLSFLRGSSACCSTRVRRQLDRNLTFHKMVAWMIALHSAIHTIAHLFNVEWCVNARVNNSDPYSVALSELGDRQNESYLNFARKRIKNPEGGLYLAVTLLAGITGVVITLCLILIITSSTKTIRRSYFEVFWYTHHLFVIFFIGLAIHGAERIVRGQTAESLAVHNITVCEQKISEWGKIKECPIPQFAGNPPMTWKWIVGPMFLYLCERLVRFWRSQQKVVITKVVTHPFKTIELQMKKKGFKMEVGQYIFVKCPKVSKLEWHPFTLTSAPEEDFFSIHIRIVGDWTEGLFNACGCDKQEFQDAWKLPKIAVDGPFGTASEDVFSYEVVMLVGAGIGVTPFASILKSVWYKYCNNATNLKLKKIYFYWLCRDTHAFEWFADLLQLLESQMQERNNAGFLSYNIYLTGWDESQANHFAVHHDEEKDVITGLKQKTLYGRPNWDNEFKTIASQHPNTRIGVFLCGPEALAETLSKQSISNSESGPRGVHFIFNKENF

[19] = molecular target: NADPH oxidase 4 (Homo sapiens) (UniProt Q9NPH5); experiment: NOX4-dependent H2O2 signal modulators, primary screen, NOX inhibitor project, cell-based, HEK293-NOX4, tetracycline-induced, Amplex Red fluorescence (AID 1160); settings: 45 min, higher = more signal, called active from +8 up or from −8 down
Sequence of NADPH oxidase 4 (Homo sapiens) (Q9NPH5 whole entry, looked up): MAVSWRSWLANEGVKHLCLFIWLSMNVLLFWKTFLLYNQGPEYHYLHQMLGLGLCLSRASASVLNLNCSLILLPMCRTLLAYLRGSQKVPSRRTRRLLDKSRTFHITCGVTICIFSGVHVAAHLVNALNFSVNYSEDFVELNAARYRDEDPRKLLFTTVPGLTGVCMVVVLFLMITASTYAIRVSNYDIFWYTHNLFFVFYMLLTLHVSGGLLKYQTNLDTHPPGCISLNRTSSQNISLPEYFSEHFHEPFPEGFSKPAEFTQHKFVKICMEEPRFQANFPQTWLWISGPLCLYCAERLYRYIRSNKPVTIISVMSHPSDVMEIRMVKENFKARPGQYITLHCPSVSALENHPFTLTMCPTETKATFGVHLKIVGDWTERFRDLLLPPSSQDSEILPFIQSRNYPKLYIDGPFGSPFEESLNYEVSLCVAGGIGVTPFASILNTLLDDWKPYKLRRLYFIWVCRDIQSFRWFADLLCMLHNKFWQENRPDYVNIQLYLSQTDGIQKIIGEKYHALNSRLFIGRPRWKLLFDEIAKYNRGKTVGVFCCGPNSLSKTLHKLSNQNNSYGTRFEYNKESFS

[20] = molecular target: NADPH oxidase 5 (Homo sapiens) (UniProt Q96PH1); experiment: NOX5-dependent H2O2 signal modulators, primary screen, NOX inhibitor project, cell-based, HEK293-NOX5, Amplex Red fluorescence (AID 1161); settings: HEK293-NOX5, ionomycin, 45 min, higher = more signal
Sequence of NADPH oxidase 5 (Homo sapiens) (Q96PH1 whole entry, looked up): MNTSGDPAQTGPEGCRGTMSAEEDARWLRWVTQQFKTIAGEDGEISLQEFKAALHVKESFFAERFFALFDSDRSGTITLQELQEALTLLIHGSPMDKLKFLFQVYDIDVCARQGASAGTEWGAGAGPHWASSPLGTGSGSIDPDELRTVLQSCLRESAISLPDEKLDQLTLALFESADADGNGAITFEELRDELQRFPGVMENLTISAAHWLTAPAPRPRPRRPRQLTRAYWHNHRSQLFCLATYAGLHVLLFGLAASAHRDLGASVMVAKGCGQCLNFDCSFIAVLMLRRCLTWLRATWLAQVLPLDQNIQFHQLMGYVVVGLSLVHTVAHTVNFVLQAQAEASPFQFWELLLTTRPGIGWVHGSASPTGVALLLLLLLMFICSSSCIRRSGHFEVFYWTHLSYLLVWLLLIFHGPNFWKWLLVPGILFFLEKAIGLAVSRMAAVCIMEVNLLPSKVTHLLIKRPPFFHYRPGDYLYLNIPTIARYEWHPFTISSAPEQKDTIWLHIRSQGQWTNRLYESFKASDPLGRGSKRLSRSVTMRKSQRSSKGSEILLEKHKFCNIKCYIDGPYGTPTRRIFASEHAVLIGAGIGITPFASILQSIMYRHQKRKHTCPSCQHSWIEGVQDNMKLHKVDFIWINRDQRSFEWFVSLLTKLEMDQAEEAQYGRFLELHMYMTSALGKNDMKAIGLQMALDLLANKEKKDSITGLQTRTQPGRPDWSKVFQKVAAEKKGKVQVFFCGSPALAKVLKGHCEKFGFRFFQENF

| Structure (SMILES) | composite z-score [1] | z-score [2] | z-score [3] | z-score [4] | z-score [5] | composite z-score [6] | composite z-score [7] | composite z-score (Torsin-1A (Homo sapiens) [8]) | composite z-score (Torsin-1A (Homo sapiens) [9]) | composite z-score [10] | z-score [11] | composite z-score [12] | z-score [13] | z-score [14] | z-score [15] | z-score [16] | z-score [17] | z-score [18] | z-score [19] | z-score [20] |
| --- | --- | --- | --- | --- | --- | --- | --- | --- | --- | --- | --- | --- | --- | --- | --- | --- | --- | --- | --- | --- |
| CN(C)C(=O)[C@@]1(Cc2ccccc2)N=C(c2ccc(OCCCO)cc2)O[C@H]1c1ccccc1N=[N+]=[N-] | 0.762 | -4.47 (inactive) | -1.05 (inactive) | 0.115 (inactive) | -2.09 (inactive) | 1.5 | 0.086 | 0.697 | 0.505 | -0.346 | 0.89 (inactive) | 0.737 | 30.4 (active) | 27.4 (active) | 2.05 (inactive) | 7.06 (inactive) | 1.33 | -1.93 (inactive) | 0.891 (inactive) | -1.22 |
| Cc1ccc(S[C@]2(C(=O)NC3CC3)CC(=O)N(C3Cc4ccccc4C3)[C@@H]2c2ccc(CO)cc2)cc1 | -0.0244 | -1.6 (inactive) | -0.401 (inactive) | 0.324 (inactive) | -0.906 (inactive) | -0.75 | -0.0136 | -0.382 | 0.23 | -0.766 | 2.26 (inactive) | 0.0962 | 0.924 (inactive) | -0.578 (inactive) | -0.758 (inactive) | -0.876 (inactive) | 0.827 | -0.655 (inactive) | 0.585 (inactive) | 0.205 |
| COc1ccc(CCN2C(=O)[C@@]3(Cc4ccccc42)c2ccccc2C(=O)N(Cc2ccccc2C(F)(F)F)[C@H]3c2ccc(CO)cc2)cc1 | 0.268 | -4.12 (inactive) | -1.41 (inactive) | -0.554 (inactive) | -0.361 (inactive) | -0.228 | -0.208 | 0.208 | 0.087 | 1.9 | -0.262 (inactive) | -0.201 | 0.074 (inactive) | -1.13 (inactive) | -1.87 (inactive) | -2.07 (inactive) | 1.85 | -1.4 (inactive) | -2.08 (inactive) | -2.04 |
| COc1cc(OC)c(C(O)C2C=CC3C(=O)NC(=O)C3N2Nc2ccc(Cl)cc2Cl)cc1Br (stereo not given) | 0.153 | -2.57 (inactive) | -0.835 (inactive) | 0.433 (inactive) | -0.919 (inactive) | 1.64 | 0.0111 | -0.241 | 0.414 | -0.366 | -2.02 (inactive) | 0.689 | 4.81 (inactive) | 1.4 (inactive) | -0.372 (inactive) | 1.84 (inactive) | -0.924 | -0.603 (inactive) | -5.17 (inactive) | -1.12 |
| CC(C)(C)OC(=O)CC[C@]1(C(=O)O)N=C(c2ccc(OCCCO)cc2)O[C@H]1c1ccccc1N=[N+]=[N-] | 0.629 | -0.686 (inactive) | 0.448 (inactive) | -0.38 (inactive) | -0.658 (inactive) | 1.32 | 0.825 | -0.09 | 0.414 | -0.815 | 0.234 (inactive) | 1.58 | 32.9 (active) | 28.4 (active) | 0.912 (inactive) | 6.45 (inactive) | -0.466 | 0.7 (inactive) | 1.14 (inactive) | 1.31 |
| COCCOC(=O)N1C(=O)[C@@]2(c3cc(C#Cc4ccc(OC)cc4)ccc31)[C@H](C(N)=O)[C@H]1C(=O)O[C@H](c3ccccc3)[C@H](c3ccccc3)N1[C@@H]2c1ccccc1OCCO | 0.753 | -3.77 (inactive) | -0.438 (inactive) | -0.168 (inactive) | -0.134 (inactive) | 0.784 | 0.398 | 0.666 | 1.81 | 1.66 | -0.289 (inactive) | 0.358 | 4.42 (inactive) | 2.55 (inactive) | -0.499 (inactive) | 1.59 (inactive) | -0.413 | 2.38 (inactive) | 1.1 (inactive) | 1.44 |
| COC(=O)[C@@]1(Cc2ccc(F)cc2)[C@H]2c3cc(C(=O)N(C)C)n(Cc4nc5ccccc5[nH]4)c3C[C@H]2CN1C(=O)c1ccccc1 | 0.507 | -0.574 (inactive) | 0.528 (inactive) | 1.53 (inactive) | 0.678 (inactive) | 0.711 | 0.348 | -0.806 | 0.484 | -0.586 | -0.827 (inactive) | -0.0297 | 20.5 (active) | 3.05 (inactive) | 1.13 (inactive) | 0.91 (inactive) | -0.377 | -0.0764 (inactive) | 0.32 (inactive) | -2.06 |
| CN(C)CCCC[C@@H]1NC(=O)[C@H]2C[C@@H](C(=O)NCCCCCNC(=O)CS)[C@@H](c3cccc(OCCO)c3)N2C1=O | 0.12 | 0.358 (inactive) | -0.358 (inactive) | -0.114 (inactive) | 0.547 (inactive) | 0.182 | -0.128 | 0.537 | 0.749 | 1.72 | -0.728 (inactive) | -0.0601 | 2.9 (inactive) | 0.55 (inactive) | -0.744 (inactive) | 0.203 (inactive) | -0.534 | 1.76 (inactive) | 0.749 (inactive) | 1.13 |

Reference: PubChem BioAssay
